Data on 13 molecules can be found in PubChem BioAssay (Tox21).

Experiment [1] is described as follows: qHTS assay to identify small molecule agonists of the RXR signaling pathway - cell viability counter screen (AID 1159529). Also: nearly all actives have a fitted effect of over 50% in size. Also: potency is read from the fitted curve at half-maximal effect. The conditions noted are these: RXR-alpha-bla HEK293T viability, CellTiter-Glo, 16 h; series mostly up to 76.8 µM. A digest of the protocol:
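Tox21 10K compounds were tested for cytotoxicity against GeneBLAzer RXR-alpha HEK 293T cells grown in 2% charcoal-stripped FBS. Exposure lasted 16 hr at 37 C, 5% CO2; viability read by CellTiter-Glo luminescence.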
(qHTS replaces the single test concentration by a dilution series.)

Experiment [2] is described as follows: qHTS assay to identify small molecule antagonists of the retinoic acid receptor (RAR) signaling pathway (AID 1159552; also: nearly all actives have a fitted effect of over 50% in size). To be noted: C3RL4 RARE luciferase reporter, retinol-stimulated, 6 h; series mostly up to 92.4 µM. A digest of the protocol:
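Overnight-plated C3RL4 reporter cells get compound, then retinol to 1 uM final; plates sit 6 hr at 37 C, 5% CO2. A luciferase reagent is added and light output recorded after 30 min at room temperature.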

Experiment [3] can be described thus: qHTS assay to identify small molecule agonists of the retinoic acid receptor (RAR) signaling pathway (AID 1159553). Also: potency is read from the fitted curve at half-maximal effect. The conditions noted are these: C3RL4 RARE luciferase reporter, agonist, 6 h; series mostly up to 73.3 µM. A digest of the protocol: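 Luminescence was measured 30 min after luciferase reagent addition at room temperature. Before that, C3RL4 reporter cells (1,000 per well, plated overnight) were treated with compound for 6 hr at 37 C and 5% CO2.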

Experiment [4] is described as follows: qHTS assay to identify small molecule antagonists of the estrogen related receptor (ERR) signaling pathway from Tox21 library - cell viability counter screen (AID 1224834). Also: nearly all actives have a fitted effect of over 30% in size. The conditions noted are these: ERR reporter cells viability, CellTiter-Fluor, 17.5 h; series mostly up to 92.4 µM. A digest of the protocol:
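CellTiter-Fluor fluorescence, read after 30 min at 37 C, measures viability of ERR cells. Cells plated at 2,000/well and incubated 6 h before pin-tool compound addition, then exposed 17.5 hours at 37 C.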

In experiment [5] the target is Luciferin 4-monooxygenase (Photinus pyralis) (UniProt P08659). Description: qHTS assay to identify small molecule inhibitors of firefly luciferase (AID 1224835). Also: nearly all actives have a fitted effect of over 25% in size. Also: potency is read from the fitted curve at half-maximal effect. The conditions noted are these: purified P. pyralis luciferase, luminescence inhibition; series mostly up to 115 µM. A digest of the protocol:
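Inhibition of purified Photinus luciferase is measured by luminescence. Substrate levels (D-luciferin, ATP) sit at their KM values. Each compound is tested in a concentration series.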

Experiment [6] is described as follows: qHTS assay to identify small molecule agonists of the constitutive androstane receptor (CAR) signaling pathway - cell viability counter screen (AID 1224836). Also: nearly all actives have a fitted effect of over 45% in size. To be noted: HepG2-CYP2B6-hCAR viability, CellTiter-Fluor, 23 h, PK11195 added to every well; series mostly up to 92.4 µM. The method, boiled down:
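Fluorescence from CellTiter-Fluor indicates live cells after 23 h exposure. The human hepatoma line expresses hCAR and a CYP2B6-2.2kb reporter. Incubation medium contains 0.75 uM PK11195 (final).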

Experiment [7] is described as follows: qHTS assay to identify small molecule antagonists of the constitutive androstane receptor (CAR) signaling pathway - cell viability counter screen (AID 1224837). Also: nearly all actives have a fitted effect of over 45% in size. The conditions noted are these: HepG2-CYP2B6-hCAR viability, CellTiter-Fluor, 23 h, co-treated with 50 nM CITCO; series mostly up to 92.4 µM. A digest of the protocol:
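Cytotoxicity counter-screen: CellTiter-Fluor fluorescence after 23 h compound exposure (15-point qHTS) in double-stable HepG2-CYP2B6-hCAR cells, with 50 nM CITCO added.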

The target in experiment [8] is Nuclear receptor subfamily 1 group I member 3 (Homo sapiens) (UniProt Q14994). In words: qHTS assay to identify small molecule antagonists of the constitutive androstane receptor (CAR) signaling pathway (AID 1224838).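 Also: HepG2 cells stably expressing hCAR with CYP2B6 luciferase reporter stimulated by CITCO; nearly all actives have a fitted effect of over 40% in size.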 Also: potency is read from the fitted curve at half-maximal effect. The conditions noted are these: HepG2-CYP2B6-hCAR luciferase, CITCO-stimulated, 24 h; series mostly up to 92.4 µM. A digest of the protocol:
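Antagonism measured as luciferase signal (ONE-Glo, 30 min, room temperature) in CAR-stimulated cells: HepG2-CYP2B6-hCAR double-stable line exposed 24 hr at 37 C to compound in a 15-point series plus 50 nM CITCO.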

Experiment [9] shares this target. Description: qHTS assay to identify small molecule agonists of the constitutive androstane receptor (CAR) signaling pathway (AID 1224839). Also: nearly all actives have a fitted effect of over 15% in size. Also: potency is read from the fitted curve at half-maximal effect. To be noted: HepG2 hCAR CYP2B6-luciferase, agonist mode, 24 h; series mostly up to 92.4 µM. A digest of the protocol:
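Stable hCAR/CYP2B6-2.2kb HepG2 line in DMEM with 10% FBS; compounds (15 concentrations) and 0.75 uM PK11195 final, 24 h at 37 C/5% CO2, then ONE-Glo luminescence after 30 min.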

Experiment [10] is described as follows: qHTS assay to identify small molecule antagonists of the estrogen related receptor signaling pathway with the pleiotropic PPARgamma coactivator (PGC) from Tox21 10K library - cell viability counter screen (AID 1224840; active = well fitted cell-killing curve with a large enough effect in the repeat runs, not every such curve was filed as active; also: nearly all actives have a fitted effect of over 40% in size). To be noted: PGC/ERR reporter cells viability, CellTiter-Fluor, 17.5 h; series mostly up to 92.4 µM. A digest of the protocol: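 Counter-screen for cytotoxicity: after 17.5 h compound exposure at 37 C, CellTiter-Fluor reagent added to PGC/ERR cells for 30 min and fluorescence read. Cells were seeded at 2,000 per well 6 h before dosing.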

Experiment [11] in a line: qHTS assay to identify small molecule antagonists of the retinoid acid receptor (RAR) signaling pathway - cell viability counter screen (AID 1159551). Also: nearly all actives have a fitted effect of over 35% in size. To be noted: C3RL4 cells viability, ATP luminescence (CellTiter-Glo), 6 h; series mostly up to 92.4 µM. The method, boiled down: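 Cytotoxicity counter screen: ATP content quantified by CellTiter-Glo luminescence in C3RL4 cells treated 6 hr at 37 C with compound and retinol (1 uM final). Cells plated at 1,000/well and cultured overnight before dosing.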

Experiment [12] in a line: qHTS assay to identify small molecule antagonists of the estrogen related receptor signaling pathway with the pleiotropic PPARgamma coactivator (PGC) from Tox21 10K library (AID 1224841; call rule not given here; also: actives are mostly falling curves and most rising ones were filed inactive; nearly all actives have a fitted effect of over 50% in size; also: potency is read from the fitted curve at half-maximal effect). The conditions noted are these: PGC/ERR reporter cell line, ONE-Glo luciferase, 18 h; series mostly up to 92.4 µM. The method, boiled down: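 Luminescence (One-Glo, 30 min at room temperature) after 18 h compound treatment at 37 C of PGC/ERR reporter cells plated at 2,000 cells/well and settled 6 h beforehand.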

The nature of experiment [13]: qHTS assay to identify small molecule agonists of the estrogen related receptor signaling pathway with the pleiotropic PPARgamma coactivator (PGC) from Tox21 10K library (AID 1224842). Also: nearly all actives have a fitted effect of over 15% in size. Also: potency is read from the fitted curve at half-maximal effect. To be noted: PGC/ERR reporter cell line, luciferase ONE-Glo, 18 h; series mostly up to 92.4 µM. The method, boiled down: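 Luminescence from One-Glo (30 min, room temperature) measured after PGC/ERR cells had 18 h at 37 C with pinned compound (23 nL in DMSO). Cells had been seeded at 2,000 per well and pre-incubated 6 h.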

Each structure is given as a SMILES string. Inconclusive results are not listed. Calls of active or inactive are those of the source. Unless noted, calls follow the shape of the dose curve; as a rule, active = well fitted curve in the direction sought with a large enough effect in the repeat runs; inconclusive = weak or mixed curves; inactive = no such curve, though single readings can be large; an effect the other way counts as inactive or inconclusive.

Luciferin 4-monooxygenase (Photinus pyralis), sequence (P08659 whole entry, looked up): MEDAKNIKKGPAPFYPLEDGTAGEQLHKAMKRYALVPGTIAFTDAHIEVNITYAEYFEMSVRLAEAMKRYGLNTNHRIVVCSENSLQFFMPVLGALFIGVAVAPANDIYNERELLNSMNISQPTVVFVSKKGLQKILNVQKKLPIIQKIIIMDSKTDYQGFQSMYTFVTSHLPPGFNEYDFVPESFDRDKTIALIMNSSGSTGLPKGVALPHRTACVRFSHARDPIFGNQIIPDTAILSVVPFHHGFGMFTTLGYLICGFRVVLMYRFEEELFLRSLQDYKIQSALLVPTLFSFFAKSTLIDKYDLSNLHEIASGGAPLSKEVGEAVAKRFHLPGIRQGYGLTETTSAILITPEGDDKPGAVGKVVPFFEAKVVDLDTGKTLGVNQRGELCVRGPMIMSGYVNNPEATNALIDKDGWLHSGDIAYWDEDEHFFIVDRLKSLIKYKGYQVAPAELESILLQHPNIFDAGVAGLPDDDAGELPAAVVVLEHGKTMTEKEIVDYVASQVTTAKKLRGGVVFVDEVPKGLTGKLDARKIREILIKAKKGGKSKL
Nuclear receptor subfamily 1 group I member 3 (Homo sapiens), sequence (Q14994 whole entry, looked up): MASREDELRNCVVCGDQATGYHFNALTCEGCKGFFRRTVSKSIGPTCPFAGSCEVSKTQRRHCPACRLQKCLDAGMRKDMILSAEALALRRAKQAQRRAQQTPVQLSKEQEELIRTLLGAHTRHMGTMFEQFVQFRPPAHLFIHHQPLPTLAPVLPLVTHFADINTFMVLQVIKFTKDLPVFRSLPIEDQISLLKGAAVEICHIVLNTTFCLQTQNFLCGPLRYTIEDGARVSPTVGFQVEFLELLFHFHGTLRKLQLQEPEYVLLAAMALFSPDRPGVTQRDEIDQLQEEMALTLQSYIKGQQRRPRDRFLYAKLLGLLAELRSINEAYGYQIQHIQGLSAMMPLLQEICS

Regarding `CCOC(=O)Nc1ccc2c(c1)N(C(=O)CCN1CCOCC1)c1ccccc1S2`, the Potency result in [1], in experiment [2], in experiment [3], in experiment [4], in experiment [5] and in experiment [9] was “inactive” in each case. Also, the outcome in [6], in experiment [7] and in [10] was inactive. Also, the Potency in [8] is 1190 nM (active).
`CC(C)c1ccc2oc3nc(N)c(C(=O)O)cc3c(=O)c2c1`: the Potency result in experiment [1], in experiment [2], in experiment [4], in experiment [8] and in experiment [12] was “inactive” each time. Also, the outcome in [11], in experiment [7] and in experiment [10] was inactive. Besides, the Potency in [3] is 2110 nM (active); in [5], 275 nM (active); in experiment [9] it was 841 nM (active); in experiment [13] it was 1330 nM (active).
Regarding `CCCCNc1ccccc1`, the Potency result in experiment [1], in [2], in experiment [3], in [4], in experiment [5] and in [8] was “inactive” throughout. The Potency result in experiment [9] was “inactive”. Besides, the call in experiment [11], in experiment [7] and in experiment [10] was inactive.
For `Oc1ccc2c(c1)OC[C@@H](N1CCC(O)(c3ccc(F)cc3)CC1)[C@H]2O`, the Potency result in [1], in experiment [2], in experiment [4], in experiment [8] and in experiment [12] was “inactive” each time. Moreover, the molecule was classed as inactive in experiment [11], in experiment [7] and in experiment [10]. Besides, the Potency is 531 nM (active) in [3], 1550 nM (active) in experiment [5] and 3760 nM (active) in experiment [9].
For the molecule `CCC(=O)Nc1cccc(N)c1`, the Potency result in experiment [1], in experiment [2], in experiment [3], in experiment [4], in [5] and in experiment [8] was “inactive” in each case. For the same molecule, the Potency result in experiment [9], in [12] and in [13] was “inactive” in each case. Also, the outcome in [11], in experiment [6], in experiment [7] and in experiment [10] was inactive.
For the molecule `CCCC(C)C(=O)O` (stereo not drawn), the Potency in experiment [1] is 18700 nM (active); in experiment [12], 52300 nM (active). Also, the molecule was called inactive in [11], in experiment [6], in experiment [7] and in experiment [10]. Besides, the Potency entry in experiment [2], in experiment [3], in [4], in [5], in experiment [8] and in experiment [9] was “inactive” in each case.
Turning to `CN(C)C(=O)Nc1ccccc1`, the Potency result in experiment [1], in experiment [2], in [3], in experiment [4], in experiment [5] and in experiment [8] was “inactive” throughout. Further, the Potency result in experiment [9] and in [12] was “inactive” in each case. For the same molecule, the result in [7] and in experiment [10] was inactive.
In the case of `C1=C\CC/C=C\CC/C=C\CC/1`, the Potency result in [1], in experiment [2], in [3], in experiment [4], in experiment [5] and in experiment [8] was “inactive” in each case. The Potency result in experiment [9] and in experiment [12] was “inactive” each time. The result in [11], in [6], in [7] and in [10] was inactive.
As for `OC[C@H]1O[C@@H]2O[C@H]3[C@H](O)[C@@H](O)[C@@H](O[C@H]4[C@H](O)[C@@H](O)[C@@H](O[C@H]5[C@H](O)[C@@H](O)[C@@H](O[C@H]6[C@H](O)[C@@H](O)[C@@H](O[C@H]7[C@H](O)[C@@H](O)[C@@H](O[C@H]8[C@H](O)[C@@H](O)[C@@H](O[C@H]9[C@H](O)[C@@H](O)[C@@H](O[C@H]1[C@H](O)[C@H]2O)O[C@@H]9CO)O[C@@H]8CO)O[C@@H]7CO)O[C@@H]6CO)O[C@@H]5CO)O[C@@H]4CO)O[C@@H]3CO`, the Potency entry in experiment [1], in experiment [2], in experiment [3], in [4], in [5] and in experiment [8] was “inactive” in each case. In addition, the Potency result in experiment [9], in [12] and in [13] was “inactive” in each case. Besides, the call in experiment [11], in [6], in experiment [7] and in [10] was inactive.
For `COC(=O)[C@H]1[C@H]2C[C@@H]3c4[nH]c5cc(OC)ccc5c4CCN3C[C@H]2C[C@@H](OC(=O)COc2ccc(OC)cc2)[C@@H]1OC`, the Potency entry in experiment [1], in experiment [2], in [3], in experiment [4], in experiment [5] and in experiment [8] was “inactive” each time. For the same molecule, the Potency entry in experiment [9] and in experiment [12] was “inactive” each time. For the same molecule, the outcome in experiment [11], in experiment [7] and in experiment [10] was inactive.
As to `C=C(C)C1CC=C(C)C(O)C1` (stereo not drawn), the Potency result in [1], in [2], in experiment [3], in experiment [4], in experiment [5] and in experiment [8] was “inactive” throughout. Further, the Potency entry in experiment [9] and in experiment [12] was “inactive” throughout. Further, the outcome in experiment [11], in experiment [6], in experiment [7] and in experiment [10] was inactive.
With `O=C(O)C(O)[C@H](O)[C@@H](O)[C@H](O)[C@H](O)CO` (stereo partly drawn), in [1], the Potency is 49500 nM (active). For the same molecule, the result in [11], in experiment [7] and in experiment [10] was inactive. Also, the Potency result in experiment [2], in experiment [3], in experiment [4], in [5], in experiment [8] and in experiment [9] was “inactive” throughout. In experiment [13], the Potency entry is “inactive”.
With `CCCC=O`, the Potency result in experiment [1], in experiment [2], in experiment [3], in [4], in experiment [5] and in experiment [8] was “inactive” throughout. Besides, the Potency entry in experiment [9] and in [13] was “inactive” each time. The molecule was called inactive in experiment [6], in experiment [7] and in [10].
